Common to all, as to format: functional
Assay [1] deals with Solute carrier family 2, facilitated glucose transporter member 1 (Homo sapiens) (UniProt P11166). Briefly: ST_JUDE_LEISH: Cytotoxicity at 2uM final concentration against transgenic Leishmania Mexicana promastigotes LmGLUT1 that are glucose transport deficient and complemented with the human glucose transporter GLUT1. Activity is measured by DNA content using SYBR green in vitro.

Assay [2] concerns the target Hexose transporter 1 (Plasmodium falciparum) (UniProt O97467). In words: ST_JUDE_LEISH: Cytotoxicity at 2uM final concentration against transgenic Leishmania Mexicana promastigotes LmPfHT that are glucose transport deficient and complemented with the Plasmodium falciparum hexose transporter. Activity is measured by DNA content using SYBR green in vitro.
In assay [3] the target is Glucose transporter (Leishmania mexicana) (UniProt O61059). In words: ST_JUDE_LEISH: Cytotoxicity at 2uM final concentration against transgenic Leishmania Mexicana promastigotes LmGT2 that are glucose transport deficient and complemented with the L. Mexicana glucose transporter 2. Activity is measured by DNA content using SYBR green in vitro.

The structures appear in SMILES notation.

Solute carrier family 2, facilitated glucose transporter member 1 (Homo sapiens), sequence (P11166 whole entry): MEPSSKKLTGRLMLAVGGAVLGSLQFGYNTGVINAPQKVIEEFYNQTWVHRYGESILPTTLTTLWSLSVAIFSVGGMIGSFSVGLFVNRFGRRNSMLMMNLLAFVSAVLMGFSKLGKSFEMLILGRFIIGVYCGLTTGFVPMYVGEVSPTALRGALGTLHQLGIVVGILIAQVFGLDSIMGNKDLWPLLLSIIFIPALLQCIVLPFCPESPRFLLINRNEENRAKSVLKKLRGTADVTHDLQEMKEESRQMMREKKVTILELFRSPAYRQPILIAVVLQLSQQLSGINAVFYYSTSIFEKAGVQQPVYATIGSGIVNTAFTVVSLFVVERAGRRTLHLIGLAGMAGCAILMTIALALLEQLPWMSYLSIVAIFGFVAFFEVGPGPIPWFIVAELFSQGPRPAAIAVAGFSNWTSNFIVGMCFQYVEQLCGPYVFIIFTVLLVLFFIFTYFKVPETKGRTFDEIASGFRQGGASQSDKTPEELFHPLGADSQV

One may read the inhibition as the change of the read-out against control, counted positive when it falls. As to `Cc1ccc2ccncc2c1N`, the inhibition amounted to 7.9% in assay [1], 3.24% in assay [2] and 6.36% in assay [3].

With `CC1(C)S(=O)(=O)CC(O)CS1(=O)=O`, the figures for the inhibition in assay [1], in assay [2] and in assay [3] were 3.87%, 3.02% and 2.49%, respectively.

Turning to `c1cc(CNC2CCN(CC3CCCCC3)CC2)cc(-n2ccnc2)c1`, the inhibition in assay [1] was -0.57%; in assay [2] it was -0.48%; in assay [3] it was 1.45%.

For the compound `O=C(/C=C/c1ccc(C(F)(F)F)cc1)NCCCCCN1CCCN(C(=O)Nc2cccc(Cl)c2)CC1`, the inhibition in assay [1] is -0.19%; in assay [2], -1.13%; in assay [3], 1.47%.

As for `O=C(Nc1cccc(C(F)(F)F)c1)c1cccc(S(=O)(=O)NCC2CCCN(Cc3ccccc3)C2)c1` (stereo not drawn), the inhibition in assay [1] stood at 1.71%; in assay [2], 1.75%; in assay [3], 1.71%.

With `CC(C)(C)NC(=O)c1ccc(Oc2ccc(OC(F)(F)F)cc2)c(NC(=O)C(C)(C)C)c1`, the inhibition in assay [1] is -3.08%; in assay [2] it was -1.32%; in assay [3], -2.26%.

Consider `COc1ccc2[nH]c(/C=C/c3cccc4ccc(C)nc34)nc2c1`, for which the values for the inhibition in assay [1], in assay [2] and in assay [3] were 2.88%, 2.44% and 0.69%, respectively.

In the case of `O=C(Nc1cccc(CN2CCCN(Cc3ccccc3)CC2)c1)c1cc2ccccc2s1`, the results for the inhibition in assay [1], in assay [2] and in assay [3] were 1.27%, 1.24% and -4.49%, respectively.

On to `FC(F)(F)c1ccc(-c2cncc(-c3ccc(C(F)(F)F)cc3)n2)cc1`, for which the results for the inhibition in assay [1], in assay [2] and in assay [3] were -1.94%, -1.14% and -1.64%, respectively.

`COc1ccc(C(=O)Nc2ccc3nc(N4CCCCC4)cc(C)c3c2)cc1OC`: the figures for the inhibition in assay [1], in assay [2] and in assay [3] were 1.54%, -0.36% and 0.56%, respectively.

`COc1c(C2CCN(CCN3CCC(NC(=O)c4ccc(-c5ccc(C(F)(F)F)cc5)cc4)CC3)CC2)ccc2c1CCCC2`: the inhibition in assay [1] was 0.78%; in assay [2], 1.26%; in assay [3] it was 0.67%.

In the case of `CCOC(=O)c1ccc(N2CCN(CCCNC(=O)/C(=C/C=C/c3cc4cc(Cl)c(Cl)cc4[nH]3)OC)CC2)cc1`, the inhibition in assay [1] was determined as 2.48%; in assay [2], 3.47%; in assay [3] it was 0.57%.

In the case of `COc1ccc(C=NNc2nc3ccccc3[nH]2)cc1O`, the inhibition in assay [1] was -3.31%; in assay [2], -1.02%; in assay [3], 1.86%.

`CC[C@H](C)[C@@H](C(=O)N1CCOCC1)N1CC[C@H](NS(=O)(=O)CC(C)(C)c2ccc(Cl)cc2)C1=O`: the inhibition in assay [1] was 0.22%; in assay [2], 0.79%; in assay [3] it was -1.13%.

`COc1ccc(NC(=O)/C=C/c2cc(F)cc(C(F)(F)F)c2)cc1OCCN(C(C)C)C(C)C`: the figures for the inhibition in assay [1], in assay [2] and in assay [3] were 9.32%, 9.92% and 6.4%, respectively.

For the compound `CCOc1ccc2ccccc2c1C(=O)Nc1cc(C)nn1-c1nc(C)cc(=O)[nH]1`, the inhibition was found to be 49.6% in assay [1], 44.4% in assay [2] and 20.4% in assay [3].

`CC(C)CNCc1ccc(-c2cccc(-c3nc4ccccc4[nH]3)c2)cc1`: the inhibition worked out at 1.31% in assay [1], 9.2% in assay [2] and 0.1% in assay [3].

Consider `CN(C)c1cccc2c1nc(-c1ccco1)n2CCNCc1ccccc1`, for which the inhibition in assay [1] was -0.08%; in assay [2] it was 1.58%; in assay [3], -0.13%.

Turning to `CCCOc1c(CCNCCCCNCCc2ccc3ccccc3c2OCCC)ccc2ccccc12`, the values for the inhibition in assay [1], in assay [2] and in assay [3] were 60.8%, 13.6% and 40.1%, respectively.

Consider `O=C(Nc1ccc(-c2ccc(-c3nc4ccccc4[nH]3)cc2)cc1)Nc1ccc(Cl)c(Cl)c1`, for which the inhibition in assay [1] was 3.78%; in assay [2], 2.21%; in assay [3] it was -4.96%.

For the compound `COc1cc(NC(=O)/C=C/c2cc(F)cc(F)c2F)cc(OCCN2CCC3(CC2)OCCO3)c1`, the inhibition came to 3.83% in assay [1], 3.1% in assay [2] and 1.7% in assay [3].

As for `COc1ccc(Cc2nc(/N=C(\N)Nc3ccccc3)ccc2OC)cc1`, the figures for the inhibition in assay [1], in assay [2] and in assay [3] were 0.38%, 1.68% and -0.02%, respectively.

Turning to `Cc1cc(Nc2cccc(Cl)c2)nc2ccc(NC(=O)c3ccc(=O)[nH]c3)cc12`, the results for the inhibition in assay [1], in assay [2] and in assay [3] were 2.59%, 3.49% and 3.64%, respectively.

Take `CCn1ccc2c(N3CCCC3=O)cc(C(=O)N[C@@H](Cc3ccccc3)[C@H](O)CNC(C)(C)CCCC(C)C)cc21`: the figures for the inhibition in assay [1], in assay [2] and in assay [3] were 0%, 0.39% and 0.34%, respectively.

Consider `CCC[C@@H]([C@@H](CC(C)C)C(=O)N[C@H](C(=O)Nc1nccs1)C(C)(C)SCCNC(=O)OCC)N(O)C=O`, for which the inhibition was 2.68% in assay [1], 4.73% in assay [2] and 3.58% in assay [3].

As for `CCc1nc(N)nc(N)c1-c1ccccc1`, the inhibition in assay [1] came out at 2.31%; in assay [2], 2.67%; in assay [3], 3.69%.

As to `O=C(NNC(=O)c1ccc(CCN2CCC(c3nc(COCC(F)(F)F)c(-c4ccc(F)cc4)o3)CC2)cc1)Nc1ccc(Oc2ccccc2)cc1`, the inhibition in assay [1] was -0.99%; in assay [2], -0.56%; in assay [3], -0.09%.

Consider `COc1cc(Cc2cnc(N)nc2N)cc(OCCCC#N)c1OC`, for which the inhibition in assay [1] was 0.61%; in assay [2], -1.21%; in assay [3], -1.3%.

As for `Cc1onc(-c2c(Cl)cccc2Cl)c1C(=O)NC1=NC(C)(C)ON1c1ccccc1`, the values for the inhibition in assay [1], in assay [2] and in assay [3] were 5.88%, 5.44% and 4.86%, respectively.

In the case of `Fc1ccc2[nH]c(-c3ccccc3)nc2c1CN1CCC(N2CCCC2)CC1`, the inhibition in assay [1] was -0.78%; in assay [2] it was 0.83%; in assay [3], 2.29%.

Consider `COc1ccc2c(=NN=Cc3ccc(F)cc3)cc(C)[nH]c2c1`, for which the inhibition in assay [1] is 12.2%; in assay [2] it was 11%; in assay [3], 11.6%.

On to `Nc1nc2c(ncn2COC(COCc2ccccc2)COCc2ccccc2)c(=O)[nH]1.Nc1nc2ncn(COC(COCc3ccccc3)COCc3ccccc3)c2c(=O)[nH]1`, for which the inhibition was -0.7% in assay [1], -2% in assay [2] and -0.45% in assay [3].

For `Cc1nc2ccccc2n1C1CC2CCC(C1)N2CCCC1(c2ccccc2)CCN(C(=O)OCc2ccccc2)CC1` (stereo not drawn), the inhibition in assay [1] came to 3.25%; in assay [2], 0.85%; in assay [3], 2.57%.

On to `Cn1nc(C(F)(F)F)c(-c2ccc(Br)cc2)c1NC(=O)Cc1ccccc1F`, for which the inhibition in assay [1] was -1.83%; in assay [2], 3.22%; in assay [3], -2.17%.

With `CCc1nc(N)nc(N)c1-c1ccc(F)c(F)c1`, the inhibition came to 3% in assay [1], 5.22% in assay [2] and 3.74% in assay [3].

For `CN1CCN(c2ccc(Nc3ncc(Cl)c(Nc4cccnc4C(N)=O)n3)cc2)CC1`, the inhibition in assay [1] came out at 84.2%; in assay [2] it was 87.3%; in assay [3], 66.8%.

The record behind these values is ChEMBL document CHEMBL3433997, “St. Jude Leishmania screening dataset” (2016).
